Measurements from PubChem BioAssay (Tox21).
Inconclusive results are not listed. The source made the active and inactive calls. Unless noted, calls come from the whole dose curve; as a rule, active = well fitted curve in the direction sought with a large enough effect in the repeat runs; inconclusive = weak or mixed curves; inactive = no such curve, though single readings can be large; an effect the other way counts as inactive or inconclusive.

What was measured:
[1] = target: Estrogen receptor beta (Homo sapiens) (UniProt Q92731); assay: qHTS assay to identify small molecule agonists of the estrogen receptor beta (ER-beta) signaling pathway (AID 1259377; active = well fitted activation curve with a large enough effect in the signal ratio in the repeat runs, not every such curve was filed as active; the % refers to the signal ratio)
In short: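 HEK293T ER-beta-UAS-bla; 2% charcoal-stripped FBS; cells pre-incubated 6 hr, compound 16 hr, 37C/5% CO2; LiveBLAzer B/G FRET substrate 2 h RT; fluorescence intensity read.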

[2] = target: Estrogen receptor beta (Homo sapiens) (UniProt Q92731); assay: qHTS assay to identify small molecule antagonists of the estrogen receptor beta (ER-beta) signaling pathway (AID 1259378; active = well fitted inhibition curve with a large enough effect in the signal ratio in the repeat runs, not every such curve was filed as active; the % refers to the signal ratio)
In short: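 ER-beta-UAS-bla HEK293T cells in 2% charcoal-stripped FBS medium treated with compound plus 1nM final 17-beta-estradiol for 16 hr at 37C. Beta-lactamase reporter read by FRET substrate fluorescence after 2 hours at room temperature.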

[3] = qHTS assay to identify small molecule agonists of the androgen receptor (AR) signaling pathway in the presence of an antagonist - cell viability counter screen (AID 1259379);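 note: MDA-kb2 human breast cancer cells carrying an MMTV luciferase reporter; series mostly up to about 92 µM; nearly all actives have a fitted effect of over 25% in size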
In short: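 Fluorescence from CellTiter-Fluor, added after 15 hr and read 1 hr later, gave cell viability. Cells were MDA-kb2 exposed to compounds (15 concentrations) in the presence of 3.0uM nilutamide at 37C, 0% CO2.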

[4] = qHTS assay to identify small molecule agonists of the estrogen receptor beta (ER-beta) signaling pathway - cell viability counter screen (AID 1259380); note: nearly all actives have a fitted effect of over 30% in size
In short: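 Same-well viability counter screen. Cells: ER-beta-UAS-bla HEK293T, plated 6 hr before compound, in 2% charcoal-stripped FBS. Compound exposure 16 hr, 37C; viability by CellTiter-Glo luminescence after 30 min at room temperature.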

[5] = qHTS assay to identify small molecule antagonists of the estrogen receptor beta (ER-beta) signaling pathway - cell viability counter screen (AID 1259382); note: series mostly up to about 92 µM; nearly all actives have a fitted effect of over 55% in size
In short: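 Following a 6 hr plating period, HEK293T cells carrying a UAS-driven beta-lactamase reporter under ER-beta control received compounds and 1nM E2 (final). After 16 hr at 37C and 2 hr substrate loading, CellTiter-Glo luminescence indicated viability.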

[6] = target: Estrogen receptor (Homo sapiens) (UniProt P03372); assay: qHTS assay to identify small molecule agonists of the estrogen receptor alpha (ER-alpha) signaling pathway in the presence of an antagonist (AID 1259383; calls by dose curve; note: top concentration of the series differs between compounds; nearly all actives have a fitted effect of over 15% in size)
In short: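 Cells are hormone-deprived for 5 days (charcoal-stripped FBS, no phenol red), plated for 24hr, spiked with 10.0nM ICI-182,780, then dosed at 15 concentrations. After 22hr at 37C, ONE-Glo luminescence reports ERE-luciferase activity.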

[7] = qHTS assay to identify small molecule agonists of the estrogen receptor alpha (ER-alpha) signaling pathway in the presence of an antagonist - cell viability counter screen (AID 1259386);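 note: series mostly up to about 92 µM; cells exposed to compounds for 22 h at 37 °C before the viability read; nearly all actives have a fitted effect of over 30% in size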
In short: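 Cells are starved of estrogens for 5 days in charcoal-stripped serum, seeded for 24hr and co-treated with ICI-182,780 (10.0nM final) and test compounds. After 22hr at 37C, viability is read as CellTiter-Fluor fluorescence.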

[8] = target: Progesterone receptor (Homo sapiens) (UniProt P06401); assay: qHTS assay to identify small molecule agonists of the progesterone receptor (PR) signaling pathway (AID 1346784; calls by dose curve; note: nearly all actives have a fitted effect of over 30% in size)
In short: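 Beta-lactamase reporter read-out: after 16 hr compound treatment at 37C and a further 2 hr at room temperature with LiveBLAzer B/G FRET substrate, fluorescence was measured in PR-UAS-bla HEK 293T cells grown in 2% charcoal-stripped serum.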

[9] = qHTS assay to identify small molecule antagonists of the progesterone receptor (PR) signaling pathway - cell viability counter screen (AID 1346798);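 note: HEK293T PR-UAS-bla cells stimulated with the agonist R5020; series mostly up to about 92 µM; nearly all actives have a fitted effect of over 50% in size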
In short: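 HEK293T PR-UAS-bla, 2% charcoal-stripped FBS; 4 hr pre-plate; cpd + R5020, 16 h 37C; LiveBLAzer read first; then CellTiter-Glo 30 min RT, luminescence.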

[10] = qHTS assay to identify small molecule agonists of the progesterone receptor (PR) signaling pathway - cell viability counter screen (AID 1346799; calls by dose curve; note: nearly all actives have a fitted effect of over 45% in size)
In short: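 Luminescence from CellTiter-Glo, added after the beta-lactamase FRET read in the same wells, gave cytotoxicity in PR-UAS-bla HEK293T cells treated with compounds for 16 hr at 37C.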

[11] = qHTS assay to identify small molecule antagonists of the TGF-beta/Smad signaling pathway - cell viability counter screen (AID 1346824); note: nearly all actives have a fitted effect of over 50% in size
In short: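 SBE-bla HEK 293T cells, incubated overnight, then compound plus 0.25 ng/mL TGF-beta1 (stock added) for 5 hr at 37 C. Viability was read in the same wells by CellTiter-Glo luminescence after 30 min at room temperature.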

[12] = qHTS assay to identify small molecule agonists of the TGF-beta/Smad signaling pathway - cell viability counter screen (AID 1346829); note: top concentration of the series differs between compounds; nearly all actives have a fitted effect of over 45% in size
In short: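 Luminescence from CellTiter-Glo, read after a 30 min room-temperature incubation, gives cell viability of SBE-bla HEK 293T cells treated 5 hr with compounds at 37 C.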

[13] = qHTS assay to identify small molecule agonists of the TGF-beta/Smad signaling pathway (AID 1346859; active = well fitted activation curve with a large enough effect in the signal ratio in the repeat runs, not every such curve was filed as active; the % refers to the signal ratio; note: series mostly up to about 77 µM)
In short: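 SBE-bla HEK 293T, 4,000 cells/well, plated o/n; cpd in DMSO, 5 hr, 37 C/5% CO2; B/G FRET substrate 2 hr RT; ex 405, em 460/530 nm.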

[14] = Human pregnane X receptor (PXR) small molecule agonists, qHTS cell viability counter screen (AID 1346977); note: nearly all actives have a fitted effect of over 50% in size
In short: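 PXR-Luc HepG2, 2,000 cells/well, 5% charcoal-stripped FBS; 5hr settle; cpd 24hr, 37C/5% CO2; CellTiter-Fluor at 23hr, read 1hr later (fluorescence).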

[15] = qHTS assay to identify small molecule agonists or antagonists of the thyroid stimulating hormone receptor (TSHR) signaling pathway - wild type cell line counter screen (AID 1259384; calls by dose curve)
In short: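 Wild-type Hek293 cells, 800/well, 18 h at 37C, then compound with Ro20-1724 for 30 min RT. cAMP by HTRF (cAMP-d2/anti-cAMP cryptate), 1 h RT, fluorescence read. 15 concentrations, triplicates.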

[16] = target: Thyrotropin receptor (Homo sapiens) (UniProt P16473); assay: qHTS assay to identify small molecule antagonists of the thyroid stimulating hormone receptor (TSHR) signaling pathway (AID 1259385; calls by dose curve; note: nearly all actives have a fitted effect of over 20% in size)
In short: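 TSHR-HEK293 cells (800/well) plated 18 h, then compounds with Ro20-1724 and TSH at 1.5 ng/mL final, 30 min at room temperature. cAMP quantified by HTRF (cAMP-d2/anti-cAMP-cryptate, 1 h); 15 concentrations in triplicate.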

[17] = target: Progesterone receptor (Homo sapiens) (UniProt P06401); assay: qHTS assay to identify small molecule antagonists of the progesterone receptor (PR) signaling pathway (AID 1346795; active = well fitted inhibition curve with a large enough effect in the signal ratio in the repeat runs, not every such curve was filed as active; the % refers to the signal ratio)
In short: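 Read-out is fluorescence from the LiveBLAzer B/G FRET substrate, cleaved by a UAS-controlled beta-lactamase in PR-UAS-bla HEK293T cells after 16 hr exposure to compound plus 1 nM promegestone (final), followed by 2 hr at room temperature.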

[18] = target: Thyrotropin-releasing hormone receptor (Homo sapiens) (UniProt P34981); assay: qHTS assay to identify small molecule antagonists of the thyrotropin-releasing hormone receptor (TRHR) signaling pathway (AID 1346877; active = well fitted inhibition curve with a large enough effect in the repeat runs, not every such curve was filed as active; note: series mostly up to about 51 µM)
In short: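 Cells (TRHR-HEK293) are plated and kept 18 h at 37 °C/5% CO2. A calcium-sensitive dye is added for 2 h, compound follows for 5 min at room temperature, and TRH is then given at 1 nM final.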

[19] = target: Thyrotropin-releasing hormone receptor (Homo sapiens) (UniProt P34981); assay: qHTS assay to identify small molecule agonists of the thyrotropin-releasing hormone receptor (TRHR) signaling pathway (AID 1346891; calls by dose curve; note: series mostly up to about 58 µM)
In short: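 Intracellular calcium rise, read as fluorescence every second for 3 min, served as the agonist signal in dye-loaded HEK293 cells expressing TRHR; each compound ran at 15 concentrations in triplicate.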

[20] = target: Androgen receptor (Homo sapiens) (UniProt P10275); assay: qHTS assay to identify small molecule agonists of the androgen receptor (AR) signaling pathway in the presence of an antagonist (AID 1259381; calls by dose curve; note: nearly all actives have a fitted effect of over 15% in size)
In short: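 Cells are MDA-kb2 (human breast carcinoma, MMTV-luc, AR/GR responsive). Nilutamide is present at 3.0uM final throughout; compounds are added at 15 concentrations and incubated 16hr at 37C before ONE-Glo luminescence detection.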

Measured: Potency

Chain of Progesterone receptor (Homo sapiens) (P06401 whole entry, looked up): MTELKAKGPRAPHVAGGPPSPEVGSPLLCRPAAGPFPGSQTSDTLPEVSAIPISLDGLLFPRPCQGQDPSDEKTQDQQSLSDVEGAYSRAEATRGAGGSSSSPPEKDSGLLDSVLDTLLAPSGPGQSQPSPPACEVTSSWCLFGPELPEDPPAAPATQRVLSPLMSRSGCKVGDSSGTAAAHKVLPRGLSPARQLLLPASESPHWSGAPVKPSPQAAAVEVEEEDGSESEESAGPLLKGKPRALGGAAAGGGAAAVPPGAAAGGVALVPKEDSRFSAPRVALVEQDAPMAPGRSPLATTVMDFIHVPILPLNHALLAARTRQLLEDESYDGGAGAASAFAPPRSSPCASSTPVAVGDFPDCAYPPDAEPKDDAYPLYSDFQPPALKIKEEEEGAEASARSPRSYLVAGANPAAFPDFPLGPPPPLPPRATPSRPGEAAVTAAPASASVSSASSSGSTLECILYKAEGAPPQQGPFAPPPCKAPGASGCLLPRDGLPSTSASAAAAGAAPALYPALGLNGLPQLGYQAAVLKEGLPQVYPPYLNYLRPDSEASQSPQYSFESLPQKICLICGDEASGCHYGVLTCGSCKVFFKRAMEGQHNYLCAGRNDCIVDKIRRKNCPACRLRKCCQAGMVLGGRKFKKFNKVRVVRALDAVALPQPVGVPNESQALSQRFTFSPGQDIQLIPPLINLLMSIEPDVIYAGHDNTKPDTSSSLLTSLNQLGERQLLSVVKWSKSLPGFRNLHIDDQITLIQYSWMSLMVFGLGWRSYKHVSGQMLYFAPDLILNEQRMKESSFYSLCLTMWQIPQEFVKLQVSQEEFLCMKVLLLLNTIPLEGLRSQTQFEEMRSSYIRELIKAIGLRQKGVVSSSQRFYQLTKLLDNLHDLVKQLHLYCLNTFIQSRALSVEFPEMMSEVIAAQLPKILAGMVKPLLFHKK
Chain of Estrogen receptor beta (Homo sapiens) (Q92731 whole entry, looked up): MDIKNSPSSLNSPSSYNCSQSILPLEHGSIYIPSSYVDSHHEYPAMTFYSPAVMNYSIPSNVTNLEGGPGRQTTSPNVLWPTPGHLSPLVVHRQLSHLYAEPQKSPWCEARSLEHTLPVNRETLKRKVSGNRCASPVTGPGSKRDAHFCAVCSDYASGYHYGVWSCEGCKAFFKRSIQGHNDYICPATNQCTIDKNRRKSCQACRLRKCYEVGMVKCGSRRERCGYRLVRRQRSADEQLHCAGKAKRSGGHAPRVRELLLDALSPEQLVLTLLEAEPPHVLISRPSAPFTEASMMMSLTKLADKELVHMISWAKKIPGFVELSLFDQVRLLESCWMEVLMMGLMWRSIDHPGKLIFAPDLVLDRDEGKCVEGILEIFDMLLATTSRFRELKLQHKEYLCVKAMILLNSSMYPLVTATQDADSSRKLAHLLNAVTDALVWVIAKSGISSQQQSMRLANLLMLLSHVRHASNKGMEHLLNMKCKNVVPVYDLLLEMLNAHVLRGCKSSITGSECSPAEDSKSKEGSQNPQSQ
Chain of Thyrotropin receptor (Homo sapiens) (P16473 whole entry, looked up): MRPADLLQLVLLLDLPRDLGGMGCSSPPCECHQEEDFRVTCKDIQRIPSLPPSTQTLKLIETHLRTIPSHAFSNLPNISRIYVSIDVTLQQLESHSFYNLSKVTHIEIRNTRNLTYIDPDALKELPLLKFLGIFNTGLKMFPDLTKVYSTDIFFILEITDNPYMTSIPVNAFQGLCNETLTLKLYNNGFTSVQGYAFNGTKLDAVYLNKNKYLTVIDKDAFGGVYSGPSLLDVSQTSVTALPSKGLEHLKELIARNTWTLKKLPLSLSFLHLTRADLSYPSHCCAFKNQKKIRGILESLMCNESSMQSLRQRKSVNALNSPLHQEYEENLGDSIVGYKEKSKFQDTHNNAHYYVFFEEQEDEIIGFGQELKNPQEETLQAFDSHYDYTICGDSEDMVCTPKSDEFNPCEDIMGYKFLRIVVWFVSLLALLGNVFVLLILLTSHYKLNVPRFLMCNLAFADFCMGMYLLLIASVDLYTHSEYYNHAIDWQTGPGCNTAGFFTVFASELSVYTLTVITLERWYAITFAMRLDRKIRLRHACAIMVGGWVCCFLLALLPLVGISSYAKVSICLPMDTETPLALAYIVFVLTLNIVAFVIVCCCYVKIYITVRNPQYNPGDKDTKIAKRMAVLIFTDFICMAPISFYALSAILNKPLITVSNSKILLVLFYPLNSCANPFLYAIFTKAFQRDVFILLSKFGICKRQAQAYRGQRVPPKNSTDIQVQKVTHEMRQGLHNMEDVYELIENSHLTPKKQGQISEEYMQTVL
Chain of Estrogen receptor (Homo sapiens) (P03372 whole entry, looked up): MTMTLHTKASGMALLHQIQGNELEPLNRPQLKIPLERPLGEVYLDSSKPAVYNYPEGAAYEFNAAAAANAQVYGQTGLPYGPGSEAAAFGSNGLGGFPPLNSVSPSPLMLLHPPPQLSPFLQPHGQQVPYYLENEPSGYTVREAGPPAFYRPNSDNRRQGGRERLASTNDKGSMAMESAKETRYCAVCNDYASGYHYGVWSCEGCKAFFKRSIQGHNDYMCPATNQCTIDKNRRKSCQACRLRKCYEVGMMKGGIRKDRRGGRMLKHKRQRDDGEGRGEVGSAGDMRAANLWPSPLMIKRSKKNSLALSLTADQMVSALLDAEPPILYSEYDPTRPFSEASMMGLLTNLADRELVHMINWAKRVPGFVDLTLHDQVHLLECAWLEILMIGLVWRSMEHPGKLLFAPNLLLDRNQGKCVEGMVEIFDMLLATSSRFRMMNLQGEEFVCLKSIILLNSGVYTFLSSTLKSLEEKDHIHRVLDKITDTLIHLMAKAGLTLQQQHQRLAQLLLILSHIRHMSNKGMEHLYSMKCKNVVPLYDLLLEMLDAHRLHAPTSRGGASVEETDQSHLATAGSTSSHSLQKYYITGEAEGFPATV
Chain of Androgen receptor (Homo sapiens) (P10275 whole entry, looked up): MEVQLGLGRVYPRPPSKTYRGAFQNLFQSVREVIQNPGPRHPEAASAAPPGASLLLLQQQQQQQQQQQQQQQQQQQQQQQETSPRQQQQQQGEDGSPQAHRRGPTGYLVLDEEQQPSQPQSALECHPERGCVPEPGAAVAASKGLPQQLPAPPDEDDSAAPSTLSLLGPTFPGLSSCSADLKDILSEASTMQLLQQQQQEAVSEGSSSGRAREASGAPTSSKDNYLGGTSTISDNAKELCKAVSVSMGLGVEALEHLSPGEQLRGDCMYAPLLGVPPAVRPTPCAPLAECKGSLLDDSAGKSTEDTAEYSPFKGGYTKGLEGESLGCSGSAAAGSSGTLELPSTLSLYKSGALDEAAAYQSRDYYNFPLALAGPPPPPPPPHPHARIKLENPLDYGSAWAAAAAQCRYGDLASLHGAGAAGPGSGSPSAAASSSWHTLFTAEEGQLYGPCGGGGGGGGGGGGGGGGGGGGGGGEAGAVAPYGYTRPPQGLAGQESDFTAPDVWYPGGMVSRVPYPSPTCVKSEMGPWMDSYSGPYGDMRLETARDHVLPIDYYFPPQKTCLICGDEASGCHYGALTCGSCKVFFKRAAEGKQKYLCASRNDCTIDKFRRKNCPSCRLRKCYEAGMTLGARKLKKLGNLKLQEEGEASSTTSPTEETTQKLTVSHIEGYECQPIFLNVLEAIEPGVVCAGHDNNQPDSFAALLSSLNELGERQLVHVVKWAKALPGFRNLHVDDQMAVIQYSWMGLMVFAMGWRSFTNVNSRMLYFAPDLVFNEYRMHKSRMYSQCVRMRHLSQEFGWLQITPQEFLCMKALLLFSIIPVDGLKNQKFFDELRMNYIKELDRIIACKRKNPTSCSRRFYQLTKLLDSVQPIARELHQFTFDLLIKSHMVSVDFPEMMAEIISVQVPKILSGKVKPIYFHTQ
Chain of Thyrotropin-releasing hormone receptor (Homo sapiens) (P34981 whole entry, looked up): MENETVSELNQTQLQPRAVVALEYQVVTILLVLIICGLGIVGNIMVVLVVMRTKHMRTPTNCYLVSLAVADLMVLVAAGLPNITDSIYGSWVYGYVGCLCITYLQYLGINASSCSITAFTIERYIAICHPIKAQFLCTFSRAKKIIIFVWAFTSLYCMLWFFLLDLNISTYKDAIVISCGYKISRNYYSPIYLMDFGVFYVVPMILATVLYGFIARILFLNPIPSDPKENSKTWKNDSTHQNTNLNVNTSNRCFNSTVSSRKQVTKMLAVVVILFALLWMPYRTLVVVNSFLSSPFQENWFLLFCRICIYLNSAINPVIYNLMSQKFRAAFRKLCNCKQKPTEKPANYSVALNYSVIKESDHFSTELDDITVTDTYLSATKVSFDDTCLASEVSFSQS

O=C([O-])c1ccccn1.O=C([O-])c1ccccn1.O=C([O-])c1ccccn1.[Cr+3]
not listed: [15] | [16] | [17] | [18] | [19] | [20]
inactive: all other assays above

CC(C)(C)NCC(O)c1ccccc1Cl (stereo not given)
not listed: [9] | [20]
inactive: all other assays above

CCCCC(CC)CO[N+](=O)[O-] (stereo not given)
not listed: [12] | [20]
inactive: all other assays above

FC(F)OC(F)(F)C(F)Cl (stereo not given)
not listed: [6]
inactive: all other assays above

COC(=O)C1(O)c2ccccc2-c2ccccc21
not listed: [9] | [17]
inactive: all other assays above

Clc1ccc2ccccc2c1
not listed: [6] | [10]
inactive: all other assays above

CN(C1CCCCC1)C1CCCCC1
not listed: [17]
inactive: all other assays above

CC(C)(c1ccccc1)c1cc(-n2nc3ccccc3n2)c(O)c(C(C)(C)c2ccccc2)c1
not listed: [10] | [20]
inactive: all other assays above

O=C(NCNC(=O)NC1C(=O)NC(=O)N1CO)NC1C(=O)NC(=O)N1CO (stereo not given)
not listed: [6] | [9] | [10] | [12] | [14]
inactive: all other assays above

CCCCC1C(=O)NC(=O)N(C2CCCCC2)C1=O (stereo not given)
inactive: [1] | [2] | [3] | [4] | [5] | [6] | [10] | [11] | [12] | [13] | [14]

C=C(C)C(=O)OCCCCOC(=O)C(=C)C
not listed: [16] | [20]
inactive: all other assays above

C[N+](C)(C)CC1CO1 (stereo not given)
not listed: [6] | [10]
inactive: all other assays above

O=C=NC1CCCCC1
not listed: [7] | [9] | [20]
inactive: all other assays above

C[C@H]1O[C@H](OC2[C@@H](O)[C@@H](O)C(O)[C@H](O)[C@H]2O)[C@@H](N)C[C@@H]1N=C(N)C(=O)O (stereo not given in full)
not listed: [20]
inactive: all other assays above
